Source: PubChem BioAssay AID894 (National Center for Advancing Translational Sciences (NCATS), 2007)
Values joined by “and” are separate entries in the source; they are usually repeats but may differ in a detail not shown here. Equal values may be shown once. Hit rate of the full screen: of about 150,000 compounds, about 6,500 (4.3%) were called active. Another 12% or so got no clear call; they are omitted. The call rests on the fitted dose curve; in most records, active means well fitted inhibition curve with a large enough effect (not every such curve was filed as active); inconclusive means small, poorly fitted or top-dose-only effect, or another doubt; inactive means no such curve, though single readings can be large or run the other way. For the sample, actives were picked, then their nearest neighbours and some compounds at random.

Molecular target: 15-hydroxyprostaglandin dehydrogenase [NAD(+)] (Homo sapiens) (UniProt P15428)
Sequence (P15428 whole entry, looked up): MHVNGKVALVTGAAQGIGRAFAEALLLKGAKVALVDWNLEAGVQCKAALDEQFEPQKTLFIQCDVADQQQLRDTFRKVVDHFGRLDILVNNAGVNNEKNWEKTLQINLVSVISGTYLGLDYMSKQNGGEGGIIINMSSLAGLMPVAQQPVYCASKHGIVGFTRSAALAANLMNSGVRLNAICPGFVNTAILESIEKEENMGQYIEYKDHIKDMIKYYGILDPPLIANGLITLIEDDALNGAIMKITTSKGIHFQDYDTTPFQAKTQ
Assay: qHTS Assay for Inhibitors of HPGD (15-Hydroxyprostaglandin Dehydrogenase)
Conditions: purified HPGD, NADH fluorescence kinetic, PGE2 substrate; activity change, negative = inhibition: hits give low values
From the text: Human 15-Hydroxyprostaglandin dehydrogenase (HPGD) catalyzes the inactivation of prostaglandin E2, and plays a major role in cancer biology by antagonizing the oncogenic potential of cyclooxygenase type 2 (COX2). Assays are available, based on absorbance/fluorescence increase of NADH with the substrate 15-OH prostaglandin E2. References 1. Myung SJ, Rerko RM, Yan M, Platzer P, Guda K, Dotson A, Lawrence E, Dannenberg AJ, Lovgren AK, Luo G, Pretlow TP, Newman RA, Willis J, Dawson D, Markowitz SD. 15-Hydroxyprostaglandin dehydrogenase is an in vivo suppressor of colon tumorigenesis. […] 2. Yan M, Rerko RM, Platzer P, Dawson D, Willis J, Tong M, Lawrence E, Lutterbaugh J, Lu S, Willson JK, Luo G, Hensold J, Tai HH, Wilson K, Markowitz SD. 15-Hydroxyprostaglandin dehydrogenase, a COX-2 oncogene antagonist, is a TGF-beta-induced suppressor of human gastrointestinal cancers. Proc Natl Acad Sci U S A. 2004 Dec 14;101(50):17468-73. 3. Yang L, Amann JM, Kikuchi T, Porta R, Guix M, Gonzalez A, Park KH, Billheimer D, Arteaga CL, Tai HH, Dubois R, Carbone DP, Johnson DH. Inhibition of Epidermal Growth Factor Receptor Signaling Elevates 15-Hydroxyprostaglandin Dehydrogenase in Non-Small-Cell Lung Cancer. Cancer Res. 2007 Jun 15;67(12):5587-5593. Inhibition of HPGD activity was screened by utilizing prostaglandin as an electron donor and NAD+ as an electron acceptor/cofactor. An increase in the fluorescence intensity due to conversion of NAD+ to NADH was used to measure the enzyme activity. NIH Chemical Genomics Center [NCGC] Structural Genomics Consortium [SGC]
Buffer: 50 mM Tris-HCl, 0.01% Tween 20, pH 8. Enzyme Buffer: 50 mM Tris-HCl, 0.5 mM NAD+ and 0.01% Tween 20, pH 8. Reagents/Controls: Buffer in columns 3 and 4 as negative control (no enzyme). Substrate/cofactor solution: 1 mM NAD+ and 30 uM prostaglandin (Sigma, prostaglandin E2, # P5640) final concentrations dispensed throughout the plate. Enzyme: 20 nM HPGD final concentration in columns 1, 2, 5-48. Column 1 and 2 is neutral (100% activity). A titration of control inhibitor GW5074 (G6416 Sigma-Aldrich, St. Louis, MO) top concentration 10 mM in DMSO, then 1:2 dilution for a total of 16 concentrations in duplicate) was pin-transferred into column 2. Assay Steps: Three uL of enzyme were dispensed to 1536-well Greiner black solid bottom plates. Compounds and control inhibitor (23 nL) were transferred via Kalypsys PinTool. The plates were incubated for 15 min at room temperature, and then 1 uL of substrate/cofactor solution was added to start the reaction. The plates were immediately transferred to and read 5 times every 30 seconds on ViewLux High-throughput CCD imager (Perkin-Elmer) using 360 nm excitation and 450 nm emission fluorescence protocol. The fluorescence intensity difference between the last and the first time points was used to compute reaction progress.
On the % scale 0 is the no-effect control and ±100 the full control effect; potency means the concentration at half of the fitted maximal effect.

Activity change, negative = inhibition, inactive:
CNC(=O)n1ccc(C(=O)N2CCCCC2)n1 -21.9%, Cc1nc2ccccc2nc(C)c1=NOCc1ccc(Cl)cc1Cl -8.26%, Cn1cccc1/C=N/NC(=O)c1ccc(OC(F)(F)C(F)F)cc1 -5.18%, COc1ccc2c(c1)CCc1c(C(=O)Nc3c(C)n(C)n(-c4ccccc4)c3=O)noc1-2 -26.2%, Cc1nc2ccccc2c(=O)n1CCCn1ccnc1 -6.43%, Cc1cc(C)cc(NC(=S)NCCCN2CCOCC2)c1 -3.2%, N=C1C(=O)OCC1c1ccccc1NC(=O)CN1CCCCC1 (configuration not stated) -11.6%, O=C(/C=C/c1ccc(Cl)cc1)N1CCN(c2ccccc2[N+](=O)[O-])CC1 -15%, COc1cc(Cl)c(S(=O)(=O)n2cnc(C)c2)cc1Cl 0.989%, CC(Sc1cccc[n+]1[O-])C(=O)Nc1cccc(S(=O)(=O)N2CCOCC2)c1 (configuration not stated) -20.6%, OC[C@H]1O[C@@H](n2cnc3c(N[C@H]4CC5CCC4C5)ncnc32)[C@H](O)[C@@H]1O (some centres not stated) -25%, CC1CCN(c2ccc(C(=O)Nc3nnc(C4CC4)s3)cc2[N+](=O)[O-])CC1 -7.37%, CCOc1ccc(C(=O)Nc2nccs2)cc1[N+](=O)[O-] -16.3%, Cc1cc(C)c(C#N)c(SCc2ccccc2C(=O)O)n1 -15%, O=C(COC(=O)Cc1ccc(Br)cc1)Nc1c(F)c(F)c(F)c(F)c1F -9.95%, COC(=O)c1nc2ccccc2s1 0.316%, O=C(Cc1cc(=O)[nH][nH]1)N/N=C/c1ccccc1[N+](=O)[O-] -14.9%, C=CCOc1ccc(/C=N/n2cncn2)cc1OC -24.2%, COc1ccc(C(=O)COC(=O)c2ccc3ccccc3n2)cc1 -15.3%, COc1ccc(S(=O)(=O)N2CCCCC2)cc1Br -1.54%, CCOC(=O)c1cnc(SCC(=O)Nc2cccc(OC)c2)nc1N -14.8%, CCC1(C(=O)c2ccccc2)C(c2cccc([N+](=O)[O-])c2)C1(C(=O)OC)C(=O)OC (configuration not stated) -4.68%, C=CCNCCCCOc1ccccc1 -5.77%, CNC(=O)CN1C(=O)c2ccccc2S1(=O)=O 0.566%, COc1ccc(C(=O)Nc2ccc3nc(N4CCCCC4)cc(C)c3c2)cc1OC -27.2%, O=C(/C=C/c1ccc(F)cc1)Nc1cccc(S(=O)(=O)Nc2cccc(C(F)(F)F)c2)c1 -7.72%, CC(=O)NNC1=Nc2ccccc2N(C)C(C)C1 (configuration not stated) 0.367%, C/C(=C/C(=O)N1CCN(C)CC1)C(=O)O 4.4%, COCCOC(=O)c1c(C)oc2cc(Br)c(OCC(N)=O)cc12 -7.04%, CCc1ccc(C2C(C#N)=C(N)N(N(C)C)C3=C2C(=O)CCC3)s1 (configuration not stated) -10.8%, Cc1c(NS(=O)(=O)c2ccc(NC3CCCC3)c([N+](=O)[O-])c2)c(=O)n(-c2ccccc2)n1C -7.49%, C=C/C1=C/Cc2ccccc2[C@H](C[N+](=O)[O-])C(C(=O)OC)(C(=O)OC)C1 -16.5%, Cc1ccc(-n2c(Cc3cccs3)nnc2SCC(=O)OC(C)C)cc1 -15.1%, COc1ccc(OCc2ccc(-c3nc4ccccc4c(=O)n3N)o2)cc1 -2.6%, CCc1ccccc1NC(=O)c1cccs1 -5.77%, CCOC(=O)CSC1=C(C#N)C(c2sccc2C)CC(=O)N1 (configuration not stated) -3.48%, CCOC(=O)C1CCCN(C(=O)c2cncc(Br)c2)C1 (configuration not stated) -7.12%, CSc1ccccc1C(=O)Nc1cccc(C(C)=O)c1 -4.99%, Cc1c(Br)c([N+](=O)[O-])nn1CC(=O)Nc1sc2c(c1C(=O)OC(C)C)CCC(C)C2 (configuration not stated) -1.95%, Cc1ccccc1NC(=S)Nc1cccc([N+](=O)[O-])c1 -3.09%, COC(=O)c1sccc1NC(=O)COc1ccc(Cl)cc1 -12%, O=S(=O)(NCCc1ccncc1)c1ccccc1 -10.2%, COc1ccc(OCc2cn3c(C)cc(C)nc3n2)cc1 -7.95%, CCc1ccc(C2N3CC4([N+](=O)[O-])CN2CC([N+](=O)[O-])(C3)C4(C)C)cc1 (configuration not stated) 2.32%, c1ccc(-c2noc(-c3cccs3)n2)nc1 -8.74%, Brc1ccc(/C=N/N2CCN(C3c4ccccc4-c4ccccc43)CC2)s1 -4.34%, COCCn1c(=S)[nH]c2cc(C(=O)NCCc3ccc(OC)c(OC)c3)ccc2c1=O -4.68%, O=C(Nc1ccc2c(c1)OCCO2)c1ccncc1 -1.78%, Cc1nc2ccc(S(=O)(=O)NC(C(=O)N3CCCCCC3)C(C)C)cc2s1 (configuration not stated) -2.12%, CCOC(=O)c1c(NC(=O)c2ccc(N3CCOCC3)c([N+](=O)[O-])c2)sc(C)c1C -7.82%, O=C(Nc1ccc(CSc2ccccc2)cc1)c1ccc(CN2CCOCC2)cc1 -8.57%, O=C1/C(=C/c2ccc3c(c2)OCO3)CCC/C1=C\c1ccc2c(c1)OCO2 -8.26%, COC(=O)C(C(=O)OC)C1c2ccccc2C=C(C2CC2)N1C(=O)OC (configuration not stated) -11% and -4.45%, O=C(C(=O)N1CCc2ccccc2C1)N1CCc2ccccc2C1 -4.51%, CCOc1ccc(Oc2nc(C)cc(OC)n2)nn1 -6.46%, Cc1cc(F)ccc1S(=O)(=O)N1CCCOC1CNC(=O)C(=O)NCCC1=CCCCC1 (configuration not stated) -6.01%, O=C(NCCc1ccccc1)c1ccc(OCCOc2ccccc2)cc1 -14.9%, CCCC(NC(=O)c1ccco1)c1nc2ccccc2[nH]1 (configuration not stated) -3.61%, O=C(Cc1cccs1)Nc1cccc(-c2nc3ccccc3[nH]2)c1 -8.46%, COc1cc(C(=O)Nc2nccs2)cc(OC)c1OC -15.1%, COc1ccc(-c2csc(NC(=O)COC(=O)Cc3ccc(Cl)cc3Cl)n2)cc1 -9.05%, O=C(N/N=C/c1ccc2c(c1)OCO2)c1ccc(Cn2cc([N+](=O)[O-])cn2)o1 -8.13%, COC(=O)CCNc1ccc2c(c1)OCCO2 -9.02%, CCn1c(=O)cc(SCC(=O)NCc2ccc3c(c2)OCO3)c2ccccc21 -4.58%, Cc1cc(C)cc(NC(=S)NCc2ccc(F)cc2)c1 -19.9%, O=C(COc1ccccc1)N1CCc2ccccc2C1 -7.89%, O=C(O)c1ccc2c(c1)C(=O)N(NC(=O)c1ccc(O)cc1)C2=O -11%, COc1cccc(NC(=S)NCc2ccccn2)c1 -28.2%, CCc1ccc(NC(=O)c2ccc(Cn3cc([N+](=O)[O-])cn3)cc2)cc1 -0.318%, COCCNC(=O)COc1ccccc1C -18.6%, CC(C)(C)NC(=O)C(=O)NCc1ccncc1 -2.72%, CCOc1cc(CNCc2ccccn2)ccc1OCC(=O)NC(C)(C)C -9.37%, COc1cc(/C=C(/NC(=O)c2ccc(Cl)cc2Cl)C(=O)O)cc(OC)c1OC -5.89%

Potency, active:
O=C1CCCC(O)=C1N=Nc1ccc2ncsc2c1 31.6 µM, CC1=C(C)CC2C(=O)N(c3cccc4ccccc34)C(=O)C2C1 (configuration not stated) 25.1 µM, CCCCC(=O)Nc1ccc2c(c1)OCCO2 25.1 µM, O=C(/C=C/c1ccc(Cl)cc1Cl)NCc1ccco1 15.8 µM, COc1ccc(S(=O)(=O)Nc2ccc(O)c(Sc3nc4ccccc4s3)c2)cc1 25.1 µM, O=C(NCc1ccccc1Cl)C1CCC(CNc2c(N3CCCCC3)c(=O)c2=O)CC1 (configuration not stated) 12.6 µM, Cc1sc(NC(=O)C2C3CCC(O3)C2C(=O)O)c(C(=O)OC(C)C)c1-c1ccc(Cl)cc1 (configuration not stated) 35.5 µM, CCOc1ccc2nc(C(=O)N3CCCC(C)C3)sc2c1 (configuration not stated) 7.94 µM, O=C(Nc1nc(-c2ccncc2)cs1)C1COc2ccccc2O1 (configuration not stated) 7.94 µM, COC(=O)/C=C\C(=O)Nc1cccc([N+](=O)[O-])c1 3.16 µM, Cc1ccc(SCCC(=O)NC(C(C)C)C(C)C)cc1 7.94 µM, Oc1cc2c(cc1O)CN(C(=S)NCCc1ccc(Cl)cc1)CCC2 14.1 µM, N#Cc1ccccc1-n1c(N)c(C(=O)N2CCCC2)sc1=S 25.1 µM, Cc1cc(-c2n[nH]c(=S)n2/N=C/C(Br)=C/c2ccccc2)n[nH]1 3.98 µM, S=c1[nH]nc(-c2ccco2)n1/N=C/c1ccc(Br)s1 2.82 µM, COc1ccc(Br)cc1C(=O)NC(=S)Nc1cc(-c2nc3ccccc3[nH]2)ccc1C 28.2 µM, O=C(NC1CC1)c1ccc2c(c1)NC(=O)c1ccccc1S2 20 µM, CCSc1ccccc1C(=O)NCc1ccc(OC)cc1 2.51 µM, CCc1c(C)sc(NC(=O)c2cccs2)c1C(N)=O 8.91 µM
